Here are results for 39 compounds from PubChem BioAssay (NCI).

“And” between values parts separate entries of the source, which are not always exact repeats. Equal entries are not always repeated. Compounds without any hit were thinned out: in the full panel of roughly 83,000, 20% have a hit.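 Note: values are percent growth. 100 is the growth of untreated cells, values between 100 and 0 indicate rising inhibition; between -100 and 0 indicates cell death.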 Unmarked numbers belong to inactive results. The source made the active and inactive calls.

One experiment concerns KM12 colon. The experiment in a line: NCI-60 one-dose screen, 48 h (100 = growth as untreated, 0 = no growth, -100 = all killed). To be noted: 10 µM. As to the method:
Growth inhibition of the KM12 human tumor cell line is measured as a screen for anti-cancer activity. Cells are grown in 96 well plates and exposed to the test compound for 48 hours. Compounds are tested at a single concentration, which is 10^-5 M for most compounds. The reported endpoint is percent growth (GI% or GIPRCNT), where numbers from 0 - 100% represent growth inhibition, and numbers from -100% - 0 represent cell death. For example, a value of 40 represents 60% growth inhibition. A value of 0 means no net growth occurred over the course of the experiment. A value of -40 indicates 40% of cells at the beginning of the experiment died by the end of the experiment. A value of -100 means all cells are dead at the end of the experiment.
NCI-60 Human Tumor Cell Lines Screen was performed using the standard one-dose NCI protocol, which is described in more detail at https://dtp.cancer.gov/discovery_development/nci-60/default.htm.
Compounds with GIPRCNT values below 10 were considered active. Activity score was based on GIPRCNT using the following formula: […]
Score is 0 for GIPRCNT values of 100 or above, 50 for GIPRCNT values of 0, and 100 for GIPRCNT values of -100.
As for `O=C(/C=C/c1cccc(Oc2ccc(Cl)cc2)c1)c1ccccc1`, the growth was 75.3%.

Staying with this experiment, now noted: 10 µM unless noted.
In the case of `Nc1nc(Nc2ccc(F)cc2)nn1C(=O)c1cc(Cl)ccc1Cl`, the growth was 51.4%.
Still for that read-out and setting: in the case of `CCN(CC)/C([O-])=c1\cccc\c1=C1\N=C(c2ccccc2)N=C1[n+]1ccc(-c2ccccc2)cc1` it was 96.3%; in that of `CCOc1ccccc1NC(=O)c1cc2ccccc2cc1O`, 33.6%; in that of `C[N+]1=C(/C=C\C=C\c2ccccc2)C(C)(C)c2ccccc21`, 22.2%.
As for `O=C1/C(=C/c2ccc(-c3cccc(C(F)(F)F)c3)o2)SC(=S)N1CCc1ccc(O)cc1`, the growth is 54.9%.
With `Nc1ccc(-c2nc3ccc4[nH]ncc4c3c3c2CCCC3)cc1F`, the growth was 12.3%.
For the compound `CC1=CC(C)(C)NC(=S)N1c1ccc(Cl)cc1`, the growth was 101% and 105%.
Turning to `Cc1ccc(-c2nc3nc(-c4ccc(Cl)cc4)nc(N4CCCNCC4)c3o2)cc1`, the growth was -88.7% (active).
Consider `C=C1CC[C@@H]2[C@](C)(COC(C)=O)[C@H](OC(C)=O)CC[C@@]2(C)[C@@H]1CC(Nc1ccc(S(=O)(=O)Nc2nccs2)cc1)C1=CCOC1=O` (stereo not given in full), for which the growth is -0.895% (active).
Turning to `C=C1CCC2C3(C)COC(c4ccc(NC(C)=O)cc4)OC3CCC2(C)C1C/C=C1/C(=O)OCC1O` (stereo not given), the growth is 51.7%.
On to `Cc1ccc(-c2nc(C#N)c(S(=O)(=O)N(C)C)o2)cc1`, for which the growth is 95.4%.
As for `Cc1ccc(-c2nc(SCC(=O)c3ccc(C#N)cc3)[nH]c(=O)c2C#N)cc1`, the growth was 93.6%.
For the compound `CC[C@H](C)[C@H](NC(=O)[C@@H](N)CCC(N)=O)C(=O)N[C@@H](Cc1ccc(O)cc1)C(=O)N[C@@H](CCCCN)C(=O)N[C@@H](CCCCN)C(=O)N[C@@H](Cc1ccc(O)cc1)C(=O)N[C@@H](CCCNC(=N)N)C(=O)N[C@H](C(=O)N[C@@H](Cc1c[nH]c2ccccc12)C(=O)N[C@@H](Cc1ccc(O)cc1)C(=O)N[C@@H](CCCNC(=N)N)C(=O)N[C@@H](CCCCN)C(=O)N[C@@H](C)C(=O)N[C@@H](Cc1c[nH]c2ccccc12)C(=O)N[C@@H](CCCCN)C(=O)N[C@H](C(=O)N[C@@H](CC(C)C)C(=O)NCC(=O)N[C@@H](CCCCN)C(=O)N[C@H](C(N)=O)C(C)C)C(C)C)[C@@H](C)O`, the growth is -33% (active).
Consider `COc1ccc(/C=C(\C#N)c2cc3ccccc3[nH]2)cc1`, for which the growth was 20.4%.
The same measure, in the same setting: as for `O=[N+]([O-])c1ccc2[nH]c3nccc(NCc4cccc(Cl)c4)c3c2c1`, the figure is 84.7%; as for `COc1ccc(C/C(C)=C(/c2ccc(OCCN3CCCCCC3)cc2)c2ccc(OC(=O)c3ccccc3)cc2)cc1`, 120%.
The same measure, in the same setting: as for `Cc1ccc2c(c1)C(C)Cc1c(ncnc1-n1cnc3cc(C)ccc31)N2C` (stereo not given), the figure is 16.5%; as for `CC(Sc1ccccc1)C(=O)O` (stereo not given), 107%.
Regarding `CCOC(=O)c1cnn(CC(O)CC)c1NC(=O)NCc1ccccc1C(F)(F)F` (stereo not given), the growth was 103%.
Same read-out and setting: as for `Clc1ccc2c(NCCN3CCN(c4ccnc(N5CCCC5)n4)CC3)ccnc2c1`, the figure is 54.3%; as for `Clc1ccc2c(c1)N(c1ncnc3ccc(-c4cnc5[nH]ccc5c4)cc13)CC2`, 19.9%.
Same read-out and setting: as for `C=CCN1C=CC(=O)[C@H](O[Si](C)(C)C(C)(C)C)[C@@H]1/C=C/c1ccccc1`, the figure is -71.8% [100 µM] (active).
As for `COc1c(NC=O)c2c(c([N+](=O)[O-])c1OC)C(=O)OC2`, the growth is 109% and 102%.
With `CN1CCN(C(=O)OCc2nc3c(N4CCOCC4)nc(Cl)nc3n2C)CC1`, the growth was 15.5%.
For `Cn1ccnc1CN1CCSC(C(=O)Nc2ccccc2)C1` (stereo not given), the growth is 97.7%.
Turning to `CCNC(=O)Nc1ncccc1OCc1ccc(F)cc1`, the growth was 88.1%.
For the compound `CN1CCN(c2ccc(/C=C/C(=O)c3ccc(O)cc3)cc2)CC1`, the growth was 101%.
Consider `Nc1[nH]nc(Nc2ccccc2)c1-c1nc2ccccc2s1`, for which the growth is 15.6%.
On the same count and under the same terms, in the case of `COc1ccc(/C=C2\COc3ccc(O)c(O)c3C2=O)c(OC)c1OC` it was 33.5%.
With `CN(Cc1ccccc1)c1nc(Cl)c(C2CC(c3ccc(F)cc3)=NN2C=O)s1` (stereo not given), the growth is 93.2%.
On the same count and under the same terms, in the case of `Cc1ccc(/C=C(\C#N)c2cc3ccccc3[nH]2)cc1` it was 31.7%; in that of `CCCCCCNC(=O)Oc1ccc(/C(=C(/CC)Cc2ccccc2)c2ccc(OCCCN(C)C)cc2)cc1`, 82.4%; in that of `Cc1nn(-c2nc(-c3cc4ccccc4oc3=O)cs2)c(C)c1N=Nc1ccccc1`, 100%.
For `O=C(CCCOc1ccc(Br)cc1)Nc1ncc(Cc2ccc(F)cc2)s1`, the growth is 36.2%.
On to `CNC(=O)c1cc(Oc2ccc3nc(NC(=O)Nc4ccc(C(F)(F)F)cc4)sc3c2)ccn1`, for which the growth was 65%.
As to `COc1ccc(Nc2nn3c(SCC(=O)c4ccc(C)cc4)nnc3s2)cc1`, the growth was 97.3%.
With `COc1c(F)cc(-n2c(C(=O)N3CC(F)C3)cc3cccnc32)cc1F`, the growth is 98.8%.
With `[2H]C([2H])([2H])Oc1cccc(/C=C/C(=O)/C=C(/C=C/c2cccc(OC([2H])([2H])[2H])c2OC([2H])([2H])[2H])OB(F)F)c1OC([2H])([2H])[2H]`, the growth is 92.2%.

The experiment is the same for the next values; noted with them: 100 µM.
As to `O=C(/C=C/c1cccc(Oc2ccc(Cl)cc2)c1)c1ccccc1`, the growth is -76.8% (active).
